# About 2,000 (36%) of roughly 5,500 compounds were called active. Roughly 18% stayed inconclusive and do not appear here. The list shows a part of the results. Values without a mark were called inactive. Cut-off read from the data, not from the text of the source: active = normalized growth mostly below about 0.91 (no sharp cut-off); inconclusive = no clear call, values can overlap the other calls; inactive = mostly above about 0.92.
# Assay: chemical genetic growth profiling, strain panel (AID 1159580);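 note: tested at 20 µM; growth read once vehicle control cultures reached saturation at 30 °C; 1 = growth at the plate median or of vehicle wells; lower values mean less growth of the strain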
# Settings: growth OD
# [1] = S. cerevisiae deletion strains, locus YAL013W, strain DEP1, hits give low values
# [2] = S. cerevisiae deletion strains, locus YBR229C, strain ROT2, hits give low values
# [3] = S. cerevisiae deletion strains, locus YCL061C, strain MRC1, hits give low values
# [4] = S. cerevisiae deletion strains, locus YDL101C, strain DUN1, hits give low values
# [5] = S. cerevisiae deletion strains, locus YDR150W, strain NUM1, hits give low values
# [6] = S. cerevisiae deletion strains, locus YEL061C, strain CIN8, hits give low values
# [7] = S. cerevisiae deletion strains, locus YGR078C, strain PAC10, hits give low values
# [8] = S. cerevisiae deletion strains, locus YHR030C, strain SLT2, hits give low values
# [9] = S. cerevisiae deletion strains, locus YHR087W, strain rtc3, hits give low values
# [10] = S. cerevisiae deletion strains, locus YJR043C, strain POL32, hits give low values
# [11] = S. cerevisiae deletion strains, locus YJR075W, strain HOC1, hits give low values
# [12] = S. cerevisiae deletion strains, locus YKL190W, strain CNB1, hits give low values
# [13] = S. cerevisiae deletion strains, locus YLR039C, strain RIC1, hits give low values
# [14] = S. cerevisiae deletion strains, locus YLR058C, strain SHM2 (second series), hits give low values
# [15] = S. cerevisiae deletion strains, locus YLR085C, strain ARP6, hits give low values
# [16] = S. cerevisiae deletion strains, locus YLR262C, strain YPT6, hits give low values
# [17] = S. cerevisiae deletion strains, locus YML094W, strain GIM5, hits give low values
# [18] = S. cerevisiae deletion strains, locus YMR219W, strain ESC1, hits give low values
# [19] = S. cerevisiae deletion strains, locus YMR263W, strain SAP30, hits give low values
# [20] = S. cerevisiae deletion strains, locus YNL128W, strain TEP1, hits give low values
# [21] = S. cerevisiae deletion strains, locus YNL153C, strain GIM3, hits give low values
# [22] = S. cerevisiae deletion strains, locus YNL298W, strain CLA4 (second series), hits give low values
# [23] = S. cerevisiae deletion strains, locus YNL322C, strain KRE1, hits give low values
# [24] = S. cerevisiae deletion strains, locus YNR030W, strain Alg12, hits give low values
# [25] = S. cerevisiae deletion strains, locus YOL006C, strain TOP1, hits give low values
# [26] = S. cerevisiae deletion strains, locus YPL055C, strain LGE1, hits give low values
# [27] = S. cerevisiae deletion strains, locus YPL241C, strain CIN2, hits give low values
# [28] = S. cerevisiae deletion strains, locus YPR135W, strain CTF4, hits give low values
# [29] = S. cerevisiae strains, strain wild type, hits give low values
# [30] = S. cerevisiae deletion strains, locus YGR229C, strain SMI1, hits give low values
compound,measurement,setting,value
CC(=O)CSc1nsc(SCC(C)=O)c1C#N,normalized growth,[1],1.01
same,normalized growth,[2],1
same,normalized growth,[3],1.01
same,normalized growth,[4],0.974
same,normalized growth,"S. cerevisiae deletion strains, locus YDL134C, strain PPH21, hits give low values",1.01
same,normalized growth,[5],0.99
same,normalized growth,[6],1.02
same,normalized growth,[7],0.997
same,normalized growth,[8],0.992
same,normalized growth,[9],0.971
same,normalized growth,[10],1
same,normalized growth,[11],0.995
same,normalized growth,[12],1.01
same,normalized growth,[13],1.01
same,normalized growth,[14],0.992
same,normalized growth,[15],1
same,normalized growth,[16],0.962
same,normalized growth,[17],1.01
same,normalized growth,[18],0.989
same,normalized growth,[19],0.996
same,normalized growth,[20],1.01
same,normalized growth,[21],0.979
same,normalized growth,[22],0.988
same,normalized growth,[23],1.01
same,normalized growth,[24],0.986
same,normalized growth,[25],0.87
same,normalized growth,[26],0.903
same,normalized growth,[27],0.992
same,normalized growth,[28],0.918
same,normalized growth,[29],1
COc1ccc2[nH]c(I)c(CCNC(C)=O)c2c1,normalized growth,[1],1.03
same,normalized growth,"S. cerevisiae deletion strains, locus YAL040C, strain CLN3, hits give low values",0.959
same,normalized growth,"S. cerevisiae deletion strains, locus YCL061C, strain MRC1 (second series), hits give low values",1.01
same,normalized growth,"S. cerevisiae deletion strains, locus YDR363W, strain ESC2, hits give low values",1.02
same,normalized growth,"S. cerevisiae deletion strains, locus YER002W, strain NOP16, hits give low values",1.01
same,normalized growth,[7],1.02
same,normalized growth,[30],0.998
same,normalized growth,[11],1.11 [resistant] (active)
same,normalized growth,[20],1.1
same,normalized growth,[21],0.997
same,normalized growth,"S. cerevisiae deletion strains, locus YNL175C, strain NOP13, hits give low values",1.01
same,normalized growth,"S. cerevisiae deletion strains, locus YNL197C, strain WHI3, hits give low values",1.01
same,normalized growth,"S. cerevisiae deletion strains, locus YNL224C, strain SQS1, hits give low values",1.02
same,normalized growth,[23],1.02
same,normalized growth,[26],1.09
same,normalized growth,[27],1.01
CCCc1ccc(OC)cc1NC(C)=O,normalized growth,[1],1.01
same,normalized growth,[2],1.01
same,normalized growth,[3],1.03
same,normalized growth,[4],1
same,normalized growth,[5],0.95
same,normalized growth,[6],0.996
same,normalized growth,[7],1.02
same,normalized growth,[30],0.991
same,normalized growth,[8],1.06
same,normalized growth,[9],1
same,normalized growth,[10],1
same,normalized growth,[11],0.996
same,normalized growth,[12],0.991
same,normalized growth,[13],1.02
same,normalized growth,[14],1.02
same,normalized growth,[15],1.03
same,normalized growth,[16],0.987
same,normalized growth,[17],1.03
same,normalized growth,[18],1.01
same,normalized growth,[19],1.01
same,normalized growth,[21],1.03
same,normalized growth,[22],1.05
same,normalized growth,[23],1.01
same,normalized growth,[24],1.02
same,normalized growth,[25],1.06
same,normalized growth,[26],0.99
same,normalized growth,[27],0.999
same,normalized growth,[28],1.06
same,normalized growth,[29],0.999
